Consider one molecule from PubChem BioAssay AID504635 (The Scripps Research Institute Molecular Screening Center, 2011).

Each structure is given as a SMILES string. The list shows a part of the results. Unmarked numbers belong to inactive results. No stated cut-off is given here; in the data, active means inhibition above about 18%; inactive means the rest.

The assay addresses Troponin I, cardiac muscle (Homo sapiens) + Troponin T, cardiac muscle (Homo sapiens) + Troponin C, slow skeletal and cardiac muscles (Homo sapiens) (UniProt P19429+P45379+P63316). Nature of the assay: calcium desensitizers of cardiac thin filaments – biochemical, fluorescence readout, confirmation (AID 504635). To be noted: reconstituted cardiac thin filaments, calcium sensitivity fluorescence; at 7.15 µM; active compounds read high.

As usually defined, the inhibition is the relative decrease from the control value, in per cent. For `COC1=C[C@@H]2[C@@H]3Cc4ccc(OC)c(O)c4[C@]2(CCN3C)CC1=O`, the inhibition was -1.97%.
